From PubChem BioAssay AID624331 (National Center for Advancing Translational Sciences (NCATS), 2012)
Inconclusive results are not listed. Activity calls are given as the source filed them. Calls follow the shape of the dose curve; as a rule, active = well fitted activation curve with a large enough effect; inconclusive = small, poorly fitted or top-dose-only effect; inactive = no such curve, though single readings can be large or run the other way.

experiment: qHTS assay for re-activators of p53 using a Luc reporter: Hit Validation with no p53 Expressed; conditions: p53-null cells, luciferase reporter counter-screen; series mostly up to 46.1 µM
Source text: The p53 tumor suppressor plays a key role in suppression of tumorigenesis and in human carcinogenesis. It is frequently found inactivated in human cancers, mainly by point mutation. These point mutations are found in a wide variety of human cancers and a majority of them affect the DNA binding domain of the protein. The point mutations either alter native p53 conformation or abolish DNA contact. Additionally, cancer cells with p53 mutations are more resistant to chemo-radiation therapies.
This counter screen was run against the hits identified from the primary screen. It uses a cell line that was not transfected with p53. Compounds that show activity in this counter screen show unspecific activation of the assay system and are excluded from further consideration.
NIH Chemical Genomics Center [NCGC]
NIH Molecular Libraries Probe Production Centers Network [MLPCN]
Assay Provider (PI): Yi Sung, University of Michigan at Ann Arbor
5ul of 1000 cells per well are dispensed in all wells except column 4, into white solid-bottom TC-treated Kalypsys plates. The cells are kept in Opti-MEM and supplemented with 10% FBS and dispensed using a Multidrop (Thermo). Then using the Kalypsys pin-tool, 23nl of compounds are pinned. The compounds are starting concentration at 10mM, with 1:5 dilution, 4 points, and the control compound nocodazole is pinned in column 1 at 25mM, 1:3 dilution, in duplicate, 25mM nocodazole is pinned in column 2. Please note, all concentrations are working concentrations. 5ul of 1pM purified luciferase enzyme is dispensed using the Kalypsys dispenser in column 4. Plates are incubated for 24 hrs at 37 deg C, 5% CO2, and 95% humidity. Then 4ul of the detection reagent Amplite (ABD Bioquest) is added using the Kalypsys dispenser. Plates are incubated for 10 min at ambient room temperature and are then read on the ViewLux (Perkin Elmer) using a clear filter for a luminescent read-out.

| Compound | outcome |
| --- | --- |
| N=C1c2ccccc2CN1CC(=O)c1ccccc1 | inactive |
| N#Cc1cc2c(nc1SCC(=O)Nc1cc(Cl)ccc1Cl)C1CCN2CC1 | inactive |
| COc1ccc(CN2CCNCC2)cc1 | inactive |
| CC1CCCCC1NC1CCN(C)CC1 (configuration not stated) | inactive |
| COC(=O)C1=C(c2cccc(C#N)c2)C[C@@H]2CC[C@H]1N2C(=O)NC1CC1 | inactive |
| CCCCCCOc1ccc(CN2CCN(C)CC2)cc1 | inactive |
| C=C(C)C(Cc1c(OC)ccc(C(=O)/C=C/c2ccc(O)cc2)c1O)OO (configuration not stated) | inactive |
| N#Cc1cc2c(nc1SCC(=O)Nc1ccc(Cl)cc1)C1CCN2CC1 | inactive |
| Nc1c(C(=O)NCc2ccco2)c2nc3ccccc3nc2n1Cc1ccc(F)cc1 | inactive |
| Cc1cc(N2C(=O)C3CCCN3C2c2sccc2C)no1 (configuration not stated) | inactive |
| O=C(N/N=C/c1c(O)n(C2CC2)c(=S)[nH]c1=O)c1ccccc1 | inactive |
| CN(C)P(=O)(C(Cl)=C(N1CCCCC1)N1CCCCC1)N(C)C | inactive |
| O=C(N/N=C/c1c(O)n(Cc2ccccc2)c(=O)[nH]c1=O)c1ccccc1 | inactive |
| COC(=O)C1=C(c2ccc(F)cc2OCc2ccccc2)C[C@@H]2CC[C@H]1N2C(=O)NCCOc1ccc(OC)cc1 | inactive |
| Nc1ccccc1N=Cc1c(O)n(CCC2=CCCCC2)c(=O)[nH]c1=O | inactive |
| COc1ccc(NC(=O)C2C3CCC(O3)C2C(=O)O)c(OC)c1 (configuration not stated) | inactive |
| O=C(c1cc2c(s1)CCCC2)N1CCC2(CC1)OCCO2 | inactive |
